Some structures have more than one record in an assay (separate samples or runs), and their calls can disagree. Activity calls are given as the source filed them. How the source made its calls: active means hit-call score of the fitted dose curve at least 0.9, where 1 is the maximum; inactive means score below 0.9.
test: CCTE_Shafer_MEA_dev_mutual_information_norm: CCTE's Neural Network Formation Assay for Mutual Information Normalization, Shafer Lab (AID 2284091);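 on AC50: potency is for a decrease in mutual information relative to DMSO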
Description: CCTE_Shafer_MEA_dev assay is conducted using Axion Biosystems 48 well microelectrode array (MEA) plates and Maestro recording system. Each well of the MEA plate contains a grid of 16 microelectrodes embedded in the culture surface. Electrically active cells, such as neurons, can be cultured over the electrodes, and electrical activity in these cells can be recorded extracellularly. The spontaneous firing of neurons is captured from each electrode on a microsecond timescale providing both temporally and spatially precise data. […] The CCTE_Shafer_MEA_dev assay uses primary cultures of rat cortical neurons. Recordings are made on days post-plating 5, 7, 9 and 12. As these cultures mature over time, neural networks develop functional activity and form cohesive networks in which electrical activity can be highly coordinated. CCTE_Shafer_MEA_dev_mutual_information_norm is 1 of 19 assay components of the CCTE_Shafer_MEA_dev assay. It is a measure of shared information between electrodes during a recording in a microelectrode array (MEA) using Axion Biosystems Maestro 768 channel amplifier with the AxIS adaptive spike detector. To collapse across multiple recordings made on days post-plating 5, 7, 9 and 12, the trapezoidal area-under-the-curve of the component is calculated.Data from the assay component CCTE_Shafer_MEA_dev_mutual_information_norm was analyzed into 1 assay endpoint. This assay endpoint, CCTE_Shafer_MEA_dev_mutual_information_norm, was analyzed in the negative analysis fitting direction relative to DMSO as the negative control and baseline of activity. Using a type of functional reporter, gain or loss-of-signal activity can be used to understand electrical activity.
On the day prior to culture, each well was coated thoroughly with 150 uL of 0.05% polyethyleneimine (PEI, Sigma Cat P3143) in 50 mM HEPES (Sigma Cat H7523) at a pH of 8. The plate was incubated at 37C for one hour. PEI was rinsed out with 500 uL of sterile water three times. Plates were stored at 4C until the day of culture. This culture was plated at a seeding density of 1.5 x 10^5 cells/well on a 48-well MEA plate, prepared as described above. Cells were administered via a 25 uL media/laminin ([…]; Sigma Cat L2020-1MG) drop directly onto the microelectrode array, as adding the cells with the laminin results in better attachment than pre-coating with laminin. After 2 hours, an additional 475 uL of cortical media was added and the cells returned to the incubator. Exposure starts at day 0 of plating and is continued over twelve days of network development until the experiment is terminated. Cells are fed with fresh medium on DIV 5 and 9, following the recordings on those days. The entire volume of media in the well is exchanged and any vehicle or compound treatment is renewed. Complete details are found in OP-NHEERL/ISTD/SBB/TJS/2015-03-r0 (available on request, email shafer.tim@epa.gov). Measurement of the electrical activity is non-invasive, and recordings can be made from the same plate over multiple different days of the culture. In cortical neurons, this allows for the measurement of extracellular action potentials over the period during which networks form in the MEA plate.

| SMILES | outcome | AC50 |
| --- | --- | --- |
| Cc1cc(=O)[nH]c(=S)[nH]1 | inactive |  |
| OC[C@@H](O)[C@@H](O)[C@H](O)[C@H](O)CO | inactive |  |
| CCCc1cc(=O)[nH]c(=S)[nH]1 | inactive |  |
| CC(C)c1ccc(C(=O)N=C(N)N)cc1S(C)(=O)=O | inactive |  |
| CC(=O)Oc1ccccc1C(=O)O | inactive | 15 µM (active) |
| O=c1[nH]cc(F)c(=O)[nH]1 |  | 0.756 µM (active) |
| C=CCc1ccc(O)c(OC)c1 | inactive |  |
| FC(F)(F)C(F)(F)C(F)(F)C(F)(F)C(F)(F)C(F)(F)CCI | inactive |  |
| C[Si]1(C)O[Si](C)(C)O[Si](C)(C)O[Si](C)(C)O1 | inactive |  |

Source: PubChem BioAssay (EPA / NIEHS)
